# Laboratory results: publication PMC7862700, “An all-to-all approach to the identification of sequence-specific readers for epigenetic DNA modifications on cytosine”
# Tests used:
# Assay in all cases: DAPPL (digital affinity profiling via proximity ligation, sequencing); 10 mM Tris-HCl pH 7.5, 50 mM NaCl, 1 mM DTT, 4% glycerol, room temperature, 30 min; GST-TFs on glutathione beads, 16-mer random dsDNA library, 0.1% formaldehyde crosslink after washing; high values mean tight binding
# [1] = target: T1, FLI1 (Homo sapiens, UniProt Q01543 1-452); conditions: protein: recombinant; tags: N-terminal GST; dsDNA, one strand shown
# T1 sequence: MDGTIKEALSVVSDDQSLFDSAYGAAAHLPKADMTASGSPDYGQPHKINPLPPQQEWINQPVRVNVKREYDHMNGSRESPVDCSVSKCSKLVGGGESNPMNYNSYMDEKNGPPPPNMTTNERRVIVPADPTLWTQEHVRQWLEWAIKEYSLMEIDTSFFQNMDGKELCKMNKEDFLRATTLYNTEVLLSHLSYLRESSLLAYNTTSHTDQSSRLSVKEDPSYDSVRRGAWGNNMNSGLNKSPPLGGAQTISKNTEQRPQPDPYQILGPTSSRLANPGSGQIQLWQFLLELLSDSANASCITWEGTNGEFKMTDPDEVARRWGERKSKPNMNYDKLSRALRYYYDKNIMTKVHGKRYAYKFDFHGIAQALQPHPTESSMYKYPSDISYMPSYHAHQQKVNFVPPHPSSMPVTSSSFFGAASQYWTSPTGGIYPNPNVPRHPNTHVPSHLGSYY
# Procedure, shortened: (§1)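 Binding signal is given per hexamer as its read frequency for a factor divided by its frequency in the tag-only sample. GST-fused human transcription factors were expressed in yeast, captured on glutathione beads, barcoded with DNA and pooled with that sample, then incubated with 200 nmole of a 16-mer random double-stranded DNA library in Tris/NaCl/DTT/glycerol buffer for 30 min at room temperature. The pools were then washed, crosslinked, proximity-ligated, amplified by PCR and sequenced on an Illumina NextSeq500.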
# [2] = target: T2, ELK1 (Homo sapiens, UniProt P19419 1-428); conditions: protein: recombinant; tags: N-terminal GST; dsDNA, one strand shown
# T2 sequence: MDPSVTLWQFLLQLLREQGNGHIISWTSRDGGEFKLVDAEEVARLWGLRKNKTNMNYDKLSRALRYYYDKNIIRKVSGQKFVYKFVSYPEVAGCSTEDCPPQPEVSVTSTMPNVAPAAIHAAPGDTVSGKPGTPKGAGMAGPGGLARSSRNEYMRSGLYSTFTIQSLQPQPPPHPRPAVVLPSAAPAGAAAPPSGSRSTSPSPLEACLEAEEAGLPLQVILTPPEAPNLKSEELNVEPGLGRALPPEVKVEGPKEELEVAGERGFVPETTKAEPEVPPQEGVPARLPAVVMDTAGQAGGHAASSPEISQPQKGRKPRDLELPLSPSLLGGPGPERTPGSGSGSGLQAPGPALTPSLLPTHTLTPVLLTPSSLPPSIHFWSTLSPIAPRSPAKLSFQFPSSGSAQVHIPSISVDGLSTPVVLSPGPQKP
# Procedure, shortened: as §1
# [3] = target: T3, GABPA (Homo sapiens, UniProt Q06546 1-454); conditions: protein: recombinant; tags: N-terminal GST; dsDNA, one strand shown
# T3 sequence: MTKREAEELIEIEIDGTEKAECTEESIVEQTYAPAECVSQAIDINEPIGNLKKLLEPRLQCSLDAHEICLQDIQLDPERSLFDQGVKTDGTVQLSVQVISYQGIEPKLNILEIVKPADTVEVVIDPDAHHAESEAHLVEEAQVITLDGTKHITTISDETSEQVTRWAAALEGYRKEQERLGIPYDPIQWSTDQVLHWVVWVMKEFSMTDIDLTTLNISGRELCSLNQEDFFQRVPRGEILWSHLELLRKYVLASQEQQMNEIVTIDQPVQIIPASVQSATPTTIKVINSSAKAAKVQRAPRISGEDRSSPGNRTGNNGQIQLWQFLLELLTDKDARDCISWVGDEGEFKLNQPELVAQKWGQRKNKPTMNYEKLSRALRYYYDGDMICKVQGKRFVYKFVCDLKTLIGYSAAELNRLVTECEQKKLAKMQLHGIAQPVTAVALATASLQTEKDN
# Procedure, shortened: as §1
# [4] = target: T4, ERG (Homo sapiens, UniProt P11308 1-479); conditions: protein: recombinant; tags: N-terminal GST; dsDNA, one strand shown
# T4 sequence: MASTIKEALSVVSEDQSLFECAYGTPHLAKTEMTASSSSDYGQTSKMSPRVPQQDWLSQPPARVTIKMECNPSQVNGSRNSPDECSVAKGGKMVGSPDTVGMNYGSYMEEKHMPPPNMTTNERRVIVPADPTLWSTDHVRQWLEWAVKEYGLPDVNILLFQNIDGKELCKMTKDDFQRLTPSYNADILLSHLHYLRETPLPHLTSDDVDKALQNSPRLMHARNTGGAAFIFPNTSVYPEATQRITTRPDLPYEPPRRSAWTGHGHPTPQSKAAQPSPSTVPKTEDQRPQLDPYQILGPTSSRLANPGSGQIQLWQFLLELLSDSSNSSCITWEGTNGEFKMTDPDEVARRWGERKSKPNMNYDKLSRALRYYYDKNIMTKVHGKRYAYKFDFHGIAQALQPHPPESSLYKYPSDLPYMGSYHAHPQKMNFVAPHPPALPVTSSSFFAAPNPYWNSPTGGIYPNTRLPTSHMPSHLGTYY
# Procedure, shortened: as §1
# [5] = target: ELF1 (Homo sapiens, UniProt P32519 1-619); conditions: protein: recombinant; tags: N-terminal GST; dsDNA, one strand shown
# Procedure, shortened: as §1
# [6] = target: T5, EHF (Homo sapiens, UniProt Q9NZC4 1-300); conditions: protein: recombinant; tags: N-terminal GST; dsDNA, one strand shown
# T5 sequence: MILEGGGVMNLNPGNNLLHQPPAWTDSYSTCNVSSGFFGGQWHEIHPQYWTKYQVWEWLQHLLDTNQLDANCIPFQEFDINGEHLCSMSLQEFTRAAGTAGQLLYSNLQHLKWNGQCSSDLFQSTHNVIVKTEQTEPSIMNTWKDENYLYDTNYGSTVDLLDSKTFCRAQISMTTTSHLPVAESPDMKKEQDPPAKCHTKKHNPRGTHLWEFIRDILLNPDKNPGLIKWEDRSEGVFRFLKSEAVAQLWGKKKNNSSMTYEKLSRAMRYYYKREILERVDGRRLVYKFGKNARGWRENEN
# Procedure, shortened: as §1
# [7] = target: SPI1 (Homo sapiens, UniProt P17947 1-270); conditions: protein: recombinant; tags: N-terminal GST; dsDNA, one strand shown
# Procedure, shortened: as §1
# [8] = target: SPIB (Homo sapiens, UniProt Q01892 1-262); conditions: protein: recombinant; tags: N-terminal GST; dsDNA, one strand shown
# Procedure, shortened: as §1
# [9] = target: T6, ELK3 (Homo sapiens, UniProt P41970 1-407); conditions: protein: recombinant; tags: N-terminal GST; dsDNA, one strand shown
# T6 sequence: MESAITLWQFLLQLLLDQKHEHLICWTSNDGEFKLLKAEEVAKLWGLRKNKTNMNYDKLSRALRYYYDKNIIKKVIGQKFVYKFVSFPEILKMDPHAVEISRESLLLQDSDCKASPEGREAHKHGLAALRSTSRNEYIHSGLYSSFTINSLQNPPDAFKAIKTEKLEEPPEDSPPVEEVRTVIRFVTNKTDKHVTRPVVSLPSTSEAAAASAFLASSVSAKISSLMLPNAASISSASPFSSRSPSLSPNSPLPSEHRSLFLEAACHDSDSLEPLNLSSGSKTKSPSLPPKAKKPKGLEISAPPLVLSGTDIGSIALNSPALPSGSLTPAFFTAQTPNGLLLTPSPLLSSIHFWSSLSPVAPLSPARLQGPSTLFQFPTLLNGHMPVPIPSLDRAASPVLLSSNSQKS
# Procedure, shortened: as §1
# [10] = target: T7, FEV (Homo sapiens, UniProt Q99581 1-238); conditions: protein: recombinant; tags: N-terminal GST; dsDNA, one strand shown
# T7 sequence: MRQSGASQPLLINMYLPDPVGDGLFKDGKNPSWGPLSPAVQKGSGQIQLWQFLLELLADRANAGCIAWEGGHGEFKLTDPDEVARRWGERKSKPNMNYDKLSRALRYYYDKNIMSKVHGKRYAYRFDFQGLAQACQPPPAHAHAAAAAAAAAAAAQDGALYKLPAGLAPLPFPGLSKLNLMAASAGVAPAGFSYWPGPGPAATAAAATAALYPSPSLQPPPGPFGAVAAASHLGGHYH
# Procedure, shortened: as §1
# [11] = target: ETV5 (Homo sapiens, UniProt P41161 1-510); conditions: protein: recombinant; tags: N-terminal GST; dsDNA, one strand shown
# Procedure, shortened: as §1
# [12] = target: HSF1 (Homo sapiens, UniProt Q00613 1-529); conditions: protein: recombinant; tags: N-terminal GST; chain copies: 3; dsDNA, one strand shown
# Procedure, shortened: as §1
# [13] = target: T8, SPIC (Homo sapiens, UniProt Q8N5J4 1-248); conditions: protein: recombinant; tags: N-terminal GST; dsDNA, one strand shown
# T8 sequence: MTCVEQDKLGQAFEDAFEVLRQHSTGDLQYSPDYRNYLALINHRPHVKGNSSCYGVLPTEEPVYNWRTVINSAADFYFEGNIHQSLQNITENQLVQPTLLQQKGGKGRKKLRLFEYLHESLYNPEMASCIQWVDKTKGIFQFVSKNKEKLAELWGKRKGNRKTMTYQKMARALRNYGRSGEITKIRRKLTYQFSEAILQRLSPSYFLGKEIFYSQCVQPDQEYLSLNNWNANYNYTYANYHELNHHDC
# Procedure, shortened: as §1
# [14] = target: ELF4 (Homo sapiens, UniProt Q99607 1-663); conditions: protein: recombinant; tags: N-terminal GST; dsDNA, one strand shown
# Procedure, shortened: as §1
# [15] = target: T9, ELK4 (Homo sapiens, UniProt P28324-2 1-405); conditions: protein: recombinant; tags: N-terminal GST; dsDNA, one strand shown
# T9 sequence: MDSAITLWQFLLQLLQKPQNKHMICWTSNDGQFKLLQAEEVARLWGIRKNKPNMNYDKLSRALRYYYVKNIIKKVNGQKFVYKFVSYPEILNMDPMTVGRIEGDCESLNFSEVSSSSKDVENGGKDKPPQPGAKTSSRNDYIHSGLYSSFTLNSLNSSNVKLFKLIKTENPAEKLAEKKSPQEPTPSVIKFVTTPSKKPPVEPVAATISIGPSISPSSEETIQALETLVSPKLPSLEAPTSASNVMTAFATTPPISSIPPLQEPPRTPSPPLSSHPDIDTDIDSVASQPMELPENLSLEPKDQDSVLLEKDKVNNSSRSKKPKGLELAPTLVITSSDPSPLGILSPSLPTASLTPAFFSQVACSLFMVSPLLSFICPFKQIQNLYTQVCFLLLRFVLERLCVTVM
# Procedure, shortened: as §1
# [16] = target: T10, ETV2 (Homo sapiens, UniProt O00321 1-342); conditions: protein: recombinant; tags: N-terminal GST; dsDNA, one strand shown
# T10 sequence: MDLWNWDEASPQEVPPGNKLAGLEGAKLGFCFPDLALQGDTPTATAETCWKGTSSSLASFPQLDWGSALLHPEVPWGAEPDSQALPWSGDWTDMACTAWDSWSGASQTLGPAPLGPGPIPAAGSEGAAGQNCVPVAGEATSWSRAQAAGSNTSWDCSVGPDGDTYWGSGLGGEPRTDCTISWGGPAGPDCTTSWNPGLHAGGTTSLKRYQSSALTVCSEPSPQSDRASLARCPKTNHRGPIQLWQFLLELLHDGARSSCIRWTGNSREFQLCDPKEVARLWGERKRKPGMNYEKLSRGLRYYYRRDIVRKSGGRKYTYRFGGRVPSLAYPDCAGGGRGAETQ
# Procedure, shortened: as §1
# [17] = target: T11, ELF3 (Homo sapiens, UniProt P78545 1-371); conditions: protein: recombinant; tags: N-terminal GST; dsDNA, one strand shown
# T11 sequence: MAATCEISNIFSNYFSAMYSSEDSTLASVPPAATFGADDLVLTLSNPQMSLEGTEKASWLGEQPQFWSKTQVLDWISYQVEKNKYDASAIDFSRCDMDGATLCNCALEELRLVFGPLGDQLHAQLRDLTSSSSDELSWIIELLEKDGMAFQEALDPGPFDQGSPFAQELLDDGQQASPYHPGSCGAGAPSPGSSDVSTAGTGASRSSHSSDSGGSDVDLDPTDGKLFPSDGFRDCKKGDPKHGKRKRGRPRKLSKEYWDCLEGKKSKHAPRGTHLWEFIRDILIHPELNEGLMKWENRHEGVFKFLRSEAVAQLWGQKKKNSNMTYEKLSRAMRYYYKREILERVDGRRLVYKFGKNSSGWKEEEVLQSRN
# Procedure, shortened: as §1
# [18] = target: CRX (Homo sapiens, UniProt O43186 1-299); conditions: protein: recombinant; tags: N-terminal GST; dsDNA, one strand shown
# Procedure, shortened: as §1
# [19] = target: ETV1 (Homo sapiens, UniProt P50549 1-477); conditions: protein: recombinant; tags: N-terminal GST; dsDNA, one strand shown
# Procedure, shortened: as §1
# Chain of ETV5 (P41161 whole entry): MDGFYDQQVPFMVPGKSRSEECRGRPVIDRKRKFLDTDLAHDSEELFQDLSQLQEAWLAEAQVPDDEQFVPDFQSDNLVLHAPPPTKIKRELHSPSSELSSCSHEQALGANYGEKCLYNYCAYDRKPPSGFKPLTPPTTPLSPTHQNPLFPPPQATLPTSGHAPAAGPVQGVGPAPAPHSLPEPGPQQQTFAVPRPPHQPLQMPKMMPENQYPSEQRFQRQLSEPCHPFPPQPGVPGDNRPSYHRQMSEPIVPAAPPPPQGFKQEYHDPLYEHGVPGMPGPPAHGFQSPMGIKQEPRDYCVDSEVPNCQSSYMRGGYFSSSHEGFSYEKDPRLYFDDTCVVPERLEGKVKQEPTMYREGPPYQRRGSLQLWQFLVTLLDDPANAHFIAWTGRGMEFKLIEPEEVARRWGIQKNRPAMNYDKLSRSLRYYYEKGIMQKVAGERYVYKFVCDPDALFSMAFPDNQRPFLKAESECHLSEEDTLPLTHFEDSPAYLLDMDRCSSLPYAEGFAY
# Chain of ELF1 (P32519 whole entry): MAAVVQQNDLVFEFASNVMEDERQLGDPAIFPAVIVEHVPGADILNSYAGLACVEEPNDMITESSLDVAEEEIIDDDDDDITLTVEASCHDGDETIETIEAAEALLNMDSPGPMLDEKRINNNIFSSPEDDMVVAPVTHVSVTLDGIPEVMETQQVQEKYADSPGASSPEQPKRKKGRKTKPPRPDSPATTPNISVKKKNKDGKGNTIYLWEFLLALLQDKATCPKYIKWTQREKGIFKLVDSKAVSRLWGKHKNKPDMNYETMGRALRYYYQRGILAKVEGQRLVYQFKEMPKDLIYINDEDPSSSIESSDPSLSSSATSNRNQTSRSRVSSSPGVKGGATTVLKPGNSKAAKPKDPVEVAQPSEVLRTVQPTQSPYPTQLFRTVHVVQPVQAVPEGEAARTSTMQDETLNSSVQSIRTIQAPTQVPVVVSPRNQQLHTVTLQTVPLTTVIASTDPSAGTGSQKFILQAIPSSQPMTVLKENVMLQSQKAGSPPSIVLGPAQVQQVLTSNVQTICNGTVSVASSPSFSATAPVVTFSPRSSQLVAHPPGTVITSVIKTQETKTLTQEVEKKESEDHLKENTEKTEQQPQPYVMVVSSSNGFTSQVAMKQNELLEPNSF
# Chain of ELF4 (Q99607 whole entry): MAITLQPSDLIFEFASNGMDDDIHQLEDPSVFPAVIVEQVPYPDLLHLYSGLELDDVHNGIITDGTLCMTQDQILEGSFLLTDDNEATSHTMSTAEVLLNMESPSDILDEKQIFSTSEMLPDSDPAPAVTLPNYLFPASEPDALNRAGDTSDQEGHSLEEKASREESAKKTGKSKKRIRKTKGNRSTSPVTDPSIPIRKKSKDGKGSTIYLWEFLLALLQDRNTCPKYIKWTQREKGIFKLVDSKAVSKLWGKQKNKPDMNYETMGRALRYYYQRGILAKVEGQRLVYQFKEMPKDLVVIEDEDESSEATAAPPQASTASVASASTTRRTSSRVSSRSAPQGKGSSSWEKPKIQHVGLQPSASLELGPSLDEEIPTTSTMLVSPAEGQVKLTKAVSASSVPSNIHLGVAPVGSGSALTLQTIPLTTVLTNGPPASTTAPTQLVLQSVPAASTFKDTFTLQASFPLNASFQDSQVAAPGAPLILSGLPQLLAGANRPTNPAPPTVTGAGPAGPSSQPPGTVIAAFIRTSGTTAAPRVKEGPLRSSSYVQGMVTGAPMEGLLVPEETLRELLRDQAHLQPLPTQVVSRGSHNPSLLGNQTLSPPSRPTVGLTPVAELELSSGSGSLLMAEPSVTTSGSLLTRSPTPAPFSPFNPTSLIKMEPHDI
# Chain of HSF1 (Q00613 whole entry): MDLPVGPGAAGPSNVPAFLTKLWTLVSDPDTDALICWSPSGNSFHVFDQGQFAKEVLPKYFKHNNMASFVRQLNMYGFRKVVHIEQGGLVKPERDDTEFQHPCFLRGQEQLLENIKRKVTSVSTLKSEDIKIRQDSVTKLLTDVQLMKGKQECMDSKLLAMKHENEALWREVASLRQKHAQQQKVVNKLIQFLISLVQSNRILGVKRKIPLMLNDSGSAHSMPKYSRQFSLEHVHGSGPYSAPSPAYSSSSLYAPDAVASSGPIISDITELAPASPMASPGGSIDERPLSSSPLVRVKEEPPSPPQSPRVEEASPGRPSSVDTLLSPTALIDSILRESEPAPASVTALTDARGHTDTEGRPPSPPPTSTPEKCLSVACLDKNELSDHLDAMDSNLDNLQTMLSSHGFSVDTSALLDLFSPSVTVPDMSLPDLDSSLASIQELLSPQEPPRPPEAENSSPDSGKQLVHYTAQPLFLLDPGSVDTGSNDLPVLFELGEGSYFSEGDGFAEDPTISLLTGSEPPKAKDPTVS
# Chain of ETV1 (P50549 whole entry): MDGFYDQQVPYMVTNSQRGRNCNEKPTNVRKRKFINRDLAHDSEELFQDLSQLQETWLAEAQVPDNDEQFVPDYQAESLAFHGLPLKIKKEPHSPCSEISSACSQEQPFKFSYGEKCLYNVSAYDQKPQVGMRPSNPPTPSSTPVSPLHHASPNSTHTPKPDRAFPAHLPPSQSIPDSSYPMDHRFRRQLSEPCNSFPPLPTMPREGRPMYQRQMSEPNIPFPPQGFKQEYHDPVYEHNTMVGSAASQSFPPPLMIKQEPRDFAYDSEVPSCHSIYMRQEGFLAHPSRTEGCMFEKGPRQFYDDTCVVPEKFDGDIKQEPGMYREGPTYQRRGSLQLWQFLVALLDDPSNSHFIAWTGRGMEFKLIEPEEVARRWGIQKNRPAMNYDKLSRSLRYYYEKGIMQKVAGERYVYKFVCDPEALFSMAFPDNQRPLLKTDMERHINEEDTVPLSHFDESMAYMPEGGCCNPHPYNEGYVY
# Chain of CRX (O43186 whole entry): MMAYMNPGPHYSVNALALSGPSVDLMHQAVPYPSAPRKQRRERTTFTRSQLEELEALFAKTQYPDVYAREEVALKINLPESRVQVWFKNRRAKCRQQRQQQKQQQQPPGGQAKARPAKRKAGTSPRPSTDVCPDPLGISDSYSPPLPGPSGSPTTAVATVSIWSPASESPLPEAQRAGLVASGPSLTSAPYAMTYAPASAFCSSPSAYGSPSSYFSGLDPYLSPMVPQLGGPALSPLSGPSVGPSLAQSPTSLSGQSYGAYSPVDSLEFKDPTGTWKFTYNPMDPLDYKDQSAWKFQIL
# Chain of SPIB (Q01892 whole entry): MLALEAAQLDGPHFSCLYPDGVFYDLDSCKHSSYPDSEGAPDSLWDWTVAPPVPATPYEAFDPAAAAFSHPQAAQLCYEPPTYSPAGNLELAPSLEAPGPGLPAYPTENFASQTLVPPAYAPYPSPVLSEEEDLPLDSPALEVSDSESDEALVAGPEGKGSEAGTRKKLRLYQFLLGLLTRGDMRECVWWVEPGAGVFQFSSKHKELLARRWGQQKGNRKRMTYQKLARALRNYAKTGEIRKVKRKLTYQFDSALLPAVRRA
sequence,measurement,setting,value
CTTATG,binding signal,[1],"1.52 fold enrichment (6-mer frequency, TF over GST control)"
same,binding signal,[2],"1.56 fold enrichment (6-mer frequency, TF over GST control)"
same,binding signal,[3],"1.4 fold enrichment (6-mer frequency, TF over GST control)"
same,binding signal,[4],"1.45 fold enrichment (6-mer frequency, TF over GST control)"
same,binding signal,[5],"1.38 fold enrichment (6-mer frequency, TF over GST control)"
same,binding signal,[6],"1.39 fold enrichment (6-mer frequency, TF over GST control)"
same,binding signal,[7],"1.45 fold enrichment (6-mer frequency, TF over GST control)"
same,binding signal,[8],"1.59 fold enrichment (6-mer frequency, TF over GST control)"
same,binding signal,[9],"1.46 fold enrichment (6-mer frequency, TF over GST control)"
same,binding signal,[10],"1.35 fold enrichment (6-mer frequency, TF over GST control)"
same,binding signal,[11],"1.5 fold enrichment (6-mer frequency, TF over GST control)"
same,binding signal,[12],"1.64 fold enrichment (6-mer frequency, TF over GST control)"
same,binding signal,[13],"1.33 fold enrichment (6-mer frequency, TF over GST control)"
same,binding signal,[14],"1.49 fold enrichment (6-mer frequency, TF over GST control)"
same,binding signal,[15],"1.55 fold enrichment (6-mer frequency, TF over GST control)"
same,binding signal,[16],"1.37 fold enrichment (6-mer frequency, TF over GST control)"
same,binding signal,[17],"1.45 fold enrichment (6-mer frequency, TF over GST control)"
same,binding signal,[18],"2.2 fold enrichment (6-mer frequency, TF over GST control)"
same,binding signal,[19],"1.58 fold enrichment (6-mer frequency, TF over GST control)"
